High-throughput results deposited in PubChem BioAssay by several laboratories.
Hits are enriched below; roughly 12% of the tested compounds scored in any of these assays.
WT yeast gro inh – growth inhibition of WT strain, primary screen, mitochondrial fusion inhibitor project, WT and mutant strains, chemical genetic; mitochondrial fusion phenotypic screen; inhibition, % at 10 µM; 190,000 tested, 2.1% active; AID 1362, 2008; in the data active means inhibition above about 58%; tested in S. cerevisiae
Insulin prom up – insulin promoter activators in MIN6 cells, imaging, high-content screening, mouse beta cells. z-score at 5 µM. 190,000 tested, 0.3% active. MIN6 insulin promoter-GFP reporter; active compounds read high. AID 1625, 2009;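 active means z-score above 3 at 5 µM with at least 500 cells counted in the well; inconclusive means wells under 500 cells, flagged as cytotoxic or low count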
Cl transport mod – KCC2 cotransporter modulators, thallium flux, primary screen, cell-based, HEK293 KCC2, FluoZin-2 fluorescence, MLSMR; Solute carrier family 12 member 5 (Homo sapiens), Q9H2X9; KCC2 cells, thallium flux FluoZin-2 fluorescence; B-score of Tl+ flux slope (higher = more flux/activation; lower = inhibition) at 10 µM; 190,000 tested, 2.2% active; AID 1456, 2008;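 active means thallium flux slope and its plate-corrected score both differing from the plate sample mean at a set confidence after two filtering rounds, in either direction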;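 further: slope of fluorescence scaled to starting intensity during 10 to 20 s after thallium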
Target sequence (Q9H2X9 whole entry, looked up): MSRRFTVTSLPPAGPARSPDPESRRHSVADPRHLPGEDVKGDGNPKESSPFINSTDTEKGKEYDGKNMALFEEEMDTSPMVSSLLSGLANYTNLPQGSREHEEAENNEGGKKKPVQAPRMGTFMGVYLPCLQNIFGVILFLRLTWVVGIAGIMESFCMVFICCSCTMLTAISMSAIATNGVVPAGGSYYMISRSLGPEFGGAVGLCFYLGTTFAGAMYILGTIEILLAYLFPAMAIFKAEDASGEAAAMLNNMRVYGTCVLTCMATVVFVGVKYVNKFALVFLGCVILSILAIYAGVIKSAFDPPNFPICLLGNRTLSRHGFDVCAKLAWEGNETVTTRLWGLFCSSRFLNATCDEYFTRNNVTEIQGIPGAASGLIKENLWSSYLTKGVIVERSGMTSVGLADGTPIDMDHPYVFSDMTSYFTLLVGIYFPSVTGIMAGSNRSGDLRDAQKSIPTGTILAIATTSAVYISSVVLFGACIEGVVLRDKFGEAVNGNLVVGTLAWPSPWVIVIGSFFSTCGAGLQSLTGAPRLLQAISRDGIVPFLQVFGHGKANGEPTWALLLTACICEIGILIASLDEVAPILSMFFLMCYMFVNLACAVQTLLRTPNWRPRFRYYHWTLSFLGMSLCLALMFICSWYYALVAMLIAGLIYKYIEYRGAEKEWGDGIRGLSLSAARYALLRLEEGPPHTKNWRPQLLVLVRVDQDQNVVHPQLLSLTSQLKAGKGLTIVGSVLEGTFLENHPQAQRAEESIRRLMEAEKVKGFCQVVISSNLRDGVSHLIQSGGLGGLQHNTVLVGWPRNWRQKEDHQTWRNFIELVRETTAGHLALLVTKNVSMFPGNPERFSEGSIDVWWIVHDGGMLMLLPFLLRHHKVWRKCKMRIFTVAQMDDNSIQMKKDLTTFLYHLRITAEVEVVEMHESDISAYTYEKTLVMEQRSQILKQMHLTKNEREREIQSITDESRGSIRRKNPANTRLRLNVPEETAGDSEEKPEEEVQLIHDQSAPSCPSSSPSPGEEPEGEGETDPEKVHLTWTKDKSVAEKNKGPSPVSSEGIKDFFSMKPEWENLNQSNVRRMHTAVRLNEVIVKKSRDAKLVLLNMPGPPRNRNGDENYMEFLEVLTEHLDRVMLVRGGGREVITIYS
ROMK primary – ROMK potassium channel modulators, primary screen, cell-based, thallium flux, MLSMR library; B-score at 10 µM; 130,000 tested, 2% active; AID 1918, 2009; Tet-inducible ROMK, thallium flux fluorescence; actives lie on both sides;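 active means signal ratio slope over the read window, or its plate-corrected B-score, at least 3 SD from the plate mean, either direction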;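 further: B-score of the F/F0 ratio slope over 7 to 12 s after thallium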
Lmaj promast – Leishmania major promastigote growth inhibition, primary screen; 200,000 tested, 9% active; inhibition, % at 10 µM; Leishmania major promastigotes, resazurin fluorescence viability; in the data active means inhibition above about 50%;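 further: promastigotes grown with compound for 44 hours at 28 °C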
Insulin prom inh – inhibitors of insulin promoter-driven GFP, primary screen, imaging, TRM-6 cells (human fetal islet line), eGFP reporter, cell count | reporter expression induced with tamoxifen | inhibition, % at 2 µM | 130,000 tested, 0.9% active | AID 1273, 2008;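 active means inhibition above the mean plus 3 SD, with well images judged a real hit on visual review, cut at about 60% in these data, passing the limit was not always enough; inconclusive means inhibition over the cutoff but images rejected on review; inactive means inhibition not above the cutoff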
KCC2 secondary – KCC2 modulators in sodium-free buffer, confirmation, cell-based, HEK293 KCC2, thallium flux, secondary assay; FluoZin2 fluorescence; active compounds read high; 3,700 tested, 15% active; AID 1713, 2009; shares compounds with Cl transport mod; normalised thallium flux (F/F0 slope) at 10 µM;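 active means thallium flux slope above the same plate's solvent-only control mean plus 3 SD; inconclusive means the two replicate wells disagree; inactive means no significant difference from solvent-only control wells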
KCC2 bumet counter – thallium flux persisting under bumetanide in KCC2 cells, confirmation, counter-screen for KCC2 modulator project, cell-based, HEK293 KCC2, FluoZin2, secondary assay 3. shares compounds with Cl transport mod. HEK293-KCC2 + bumetanide/ouabain; active compounds read high. normalized thallium flux at 10 µM. 3,700 tested, 49% active. AID 1714, 2009;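 active means thallium entry rate above the same plate's blocked-transporter control wells by more than 3 SD; inconclusive means the two repeat wells disagree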;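 further: raw slope of fluorescence over initial fluorescence between 10 and 20 s after thallium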
KCC2 sec2 – KCC2 modulators without ouabain present, confirmation, cell-based, HEK293 KCC2, thallium flux, FluoZin2, secondary assay 2; shares compounds with Cl transport mod; thallium flux FluoZin2 fluorescence; actives lie on both sides; F/F0 rise rate, 10–20 s post-thallium; normalized thallium flux at 10 µM; 3,700 tested, 23% active;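 active means thallium flux slope more than 3 SD above or below the plate's solvent-only control mean, mostly below; inconclusive means the two repeat wells disagreed; inactive means no significant shift from solvent-only controls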;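 further: raw slope with 0.1% DMSO as baseline and bumetanide as block control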
HEK counter1 – thallium flux modulation in parental HEK cells, confirmation, counter-screen for KCC2 modulator project, cell-based, counterscreen 1 | shares compounds with Cl transport mod | HEK293 parental cells, thallium flux FluoZin2, ouabain; baseline-ratio fluorescence slope, 10–20 s after thallium | thallium flux rate (normalised fluorescence) at 10 µM | 3,700 tested, 46% active | AID 1716, 2009;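 active means thallium flux rate significantly above the same plate's solvent-only control wells, beyond their mean plus 3 SD; inconclusive means the two replicate wells gave conflicting results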
KCC2 ouabain – KCC2 inhibitors and activators, ouabain retest, confirmation, HEK-KCC2 cells; shares compounds with Cl transport mod; HEK293-KCC2, thallium flux FluoZin2 fluorescence; bidirectional: low = inhibitor, high = activator; raw Tl+ flux slope (below DMSO = inhibition, above = activation) at 10 µM; 3,700 tested, 48% active; AID 1717, 2009;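 active means thallium flux slope beyond 3 SD from same-plate DMSO control mean in most replicates, usually higher, sometimes lower; inconclusive means repeat tests gave conflicting results; inactive means no significant difference from controls in most replicates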;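 further: slope of initial-normalized fluorescence between seconds 10 and 20 after thallium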
HEK counter2 – native HEK Tl+ uptake effects, second counter-screen – HEK cells, counterscreen 2, counter-screen for KCC2 modulator project, confirmation; thallium flux slope at 10 µM; 3,700 tested, 33% active; HEK293 parental, thallium flux FluoZin-2 fluorescence slope; shares compounds with Cl transport mod;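 active means thallium flux slope above the same plate's solvent-control mean plus 3 SD in both duplicate wells; inconclusive means duplicate wells that disagreed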;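 further: run without ouabain in cells lacking the KCC2 cotransporter; slope of fluorescence scaled to its starting value between 10 and 20 s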
* = called active by the depositor; ? = inconclusive; / = no result shown.

SMILES	WT yeast gro inh	Insulin prom up	Cl transport mod	ROMK primary	Lmaj promast	Insulin prom inh	KCC2 secondary	KCC2 bumet counter	KCC2 sec2	HEK counter1	KCC2 ouabain	HEK counter2
COCc1nc2ccccc2n1Cc1ccccc1C	7	-0.37	/	/	14	/	/	/	/	/	/	/
Cc1ccc(S(=O)(=O)N2c3ccccc3NC(=O)C2CC(=O)Nc2ccccc2)cc1 (stereo not given)	-12	0.51	-0.045	-2	4	/	/	/	/	/	/	/
CCN(CC)CCSc1nc2ccccc2c(=S)n1-c1ccccc1	20	-0.43	2.8*	/	82*	27	0.01	0.0056	0.034	0.0086	0.02	0.011
COc1cc(OC)cc(-c2nnc(SCc3c(F)cccc3Cl)o2)c1	38	-2.8	-0.056	/	3	0	/	/	/	/	/	/
S=C(Nc1ccccc1)Nc1nc2ccccc2n1CCOc1ccccc1	-17	-0.39	29*	0.28	51*	8	0.011*	0.059*	0.029	0.017*	0.036*	?
Cc1cc2c(cc1C)NC(c1nc3ccccc3[nH]1)C1=C(CC(C)(C)CC1=O)N2 (stereo not given)	33	-0.51	-3.8*	/	91*	-36	0.01	0.0052	0.036	0.004	0.02	0.011
Cc1nc(Nc2ccc(Cl)cc2Cl)sc1C(=O)Nc1ccccc1	71*	0.14	3.7*	0.17	-4	-18	0.017	0.0046	0.027	0.0072	0.016	0.01
CN(C)S(=O)(=O)c1cccc(NC(=S)N/N=C/c2ccco2)c1	/	-0.28	6.3*	/	/	/	0.0067	0.0075*	0.027	0.0094*	0.019	0.012*
COc1ccc(NC(=S)N(Cc2ccc(N(C)C)cc2)Cc2ccco2)cc1	11	0.5	-1.5	-2.1	39	-19	/	/	/	/	/	/
C/C(=N\NC(=O)CSCc1ccc([N+](=O)[O-])cc1)c1cccc(Br)c1	2	-0.25	-0.056	0.048	-9	-50	/	/	/	/	/	/
Fc1cccc(Nc2cc(-n3cccn3)ncn2)c1	10	0.07	/	-1.2	6	10	/	/	/	/	/	/
CCN1CCN(CC(=O)Nc2ccc(Cl)c(S(=O)(=O)N(C)C)c2)CC1	-40	/	0.51	-0.66	-2	5	/	/	/	/	/	/
CC1CCC(NC(=O)c2ccc(S(C)(=O)=O)cc2)CC1 (stereo not given)	-7	-0.27	1.4	/	5	-22	/	/	/	/	/	/
N/C(CSc1ccccn1)=N\OCc1c(Cl)cccc1Cl	/	-0.07	-0.0057	-0.22	/	/	/	/	/	/	/	/
COc1n[nH]c(C(=O)Nc2cc(F)ccc2C)c1[N+](=O)[O-]	41	0.81	-0.0093	-0.59	17	-75	/	/	/	/	/	/
Cc1cc(NC(=O)c2ccc(S(=O)(=O)N3CCCC3)cc2)nc2c1c(=O)oc1ccccc12	-4	/	/	-0.35	16	-93	0.0092	0.007	0.03	0.0079	0.019	?
O=C(NC(=S)Nc1ccccc1N1CCCC1)c1ccco1	/	0.84	134*	/	/	/	0.042*	0.11*	0.056*	0.072*	0.068*	0.062*
CCOC(=O)N1CCN(c2nc(C)cc(C(F)(F)F)n2)CC1	3	0.41	-0.13	-0.14	-9	8	/	/	/	/	/	/
COC(=O)CSc1nc(C)cc(C)n1	0	-0.1	/	/	0	/	/	/	/	/	/	/
COc1ccc(OC)c(-c2csc(NC(=O)c3ccc4c(c3)OCO4)n2)c1	26	-1.1	6.7*	-0.018	-6	/	0.01	0.0053	0.033	0.0083	0.02	0.01
N#C/C(=C\c1ccc(-c2cccc([N+](=O)[O-])c2)o1)C(=O)Nc1nc(-c2cccs2)cs1	/	-0.27	4*	/	/	/	0.0096	0.0099*	0.033	0.018*	?	0.011
O=C(CCc1ccccc1)Nc1ccc(S(=O)(=O)N2CCCC2)cc1	-5	/	-0.81	0.058	0	/	/	/	/	/	/	/
CCc1cccc(NC(=O)CSCc2cc(=O)[nH][nH]2)c1	/	0.01	/	0.0056	-5	4	/	/	/	/	/	/
O=C(CSc1nnc(SCc2cccc3ccccc23)s1)N/N=C/c1c[nH]c2ccccc12	-4	-0.14	-3.9*	/	5	-3	0.0057*	0.014*	0.024*	0.0089*	0.024*	?
CCOC(=O)C(CCCCOc1cccc(CC)c1)C(=O)OCC	9	-0.34	1.1	-0.084	45	42	/	/	/	/	/	/
SMILES	WT yeast gro inh	Insulin prom up	Cl transport mod	ROMK primary	Lmaj promast	Insulin prom inh	KCC2 secondary	KCC2 bumet counter	KCC2 sec2	HEK counter1	KCC2 ouabain	HEK counter2
CC(C)(C)C(=O)NC(=S)NNC(=O)C(c1ccccc1)c1ccccc1	-41	/	5.8*	-2	4	0	0.011	0.023*	0.041	?	0.03*	0.013
COc1cc(C)ccc1OCCOCCOc1ccccc1[N+](=O)[O-]	-18	-0.39	-1.1	/	31	-7	/	/	/	/	/	/
CC(C)(C)NC(=O)CN(Cc1cccs1)C(=O)CN1C(=O)C(=O)c2ccccc21	-1	/	1.3	1.4	-6	/	/	/	/	/	/	/
COc1ccc(C(=O)Nc2sc3c(c2C#N)CCN(C(C)=O)C3)cc1	-12	-0.4	-0.61	1.8	3	-118	/	/	/	/	/	/
CCc1ccccc1NC(=S)N=Nc1c(O)n(C)c2ccc(S(=O)(=O)N3CCOCC3)cc12	72*	-3	11*	-0.47	-2	-193	0.014*	0.086*	0.029	0.031*	0.058*	0.012*
O=C(NCCc1ccc(Cl)cc1)C1CCN(S(=O)(=O)N2CCCC2)CC1	5	-0.1	-6.7*	/	-5	-8	0.0068	0.0047	0.028	0.0078	0.019	0.011
O=C(Nc1ccc2oc(-c3ccccc3)nc2c1)c1ccncc1	7	-0.06	-4.5*	/	11	-13	0.0068	0.0051	0.022*	0.0074	?	0.011
CC(C(=O)O)N(C(=O)c1ccccc1)c1ccc(F)cc1 (stereo not given)	4	/	0.41	-0.17	-3	5	/	/	/	/	/	/
Cc1ccc(-c2ccc(SCC(=O)Nc3nonc3C)nn2)cc1	-4	-0.08	-5.7*	/	3	-56	0.0055	0.004	0.023*	0.0058*	0.013*	0.0095
